target: Glucose transporter (Leishmania mexicana) (UniProt O61059); assay: ST_JUDE_LEISH: Cytotoxicity at 2uM final concentration against transgenic Leishmania Mexicana promastigotes LmGT2 that are glucose transport deficient and complemented with the L. Mexicana glucose transporter 2. Activity is measured by DNA content using SYBR green in vitro; type: functional

| Structure (SMILES) | inhibition [%] |
| --- | --- |
| CCC[C@@H]([C@@H](CC1CCCCC1)C(=O)N[C@H](C(=O)Nc1nccs1)C(C)(C)SC)N(O)C=O | 8.5 |
| Cc1cc(Nc2ccnc(-c3ccc(Cl)cc3)n2)ccn1 | 8.52 |
| CC(C)(CNCc1ccc(F)c(F)c1)c1nc(-c2ccc(Cl)c(O)c2)c(-c2ccncc2)[nH]1 | 0.94 |
| CCn1c(SC)nnc1C1CCCN(CC(=O)Nc2nc3ccc(OC)cc3s2)C1 (stereo not given) | 0.77 |
| CC(O)C1CCCCN1C(=O)c1cccc(-c2cccc(-c3nc4cc(C(F)(F)F)ccc4[nH]3)c2)c1 (stereo not given) | -0.12 |
| O=c1cc(NCCCNCc2cc(C(F)(F)F)ccc2Cl)[nH]c2ccccc12 | -1.57 |
| Cc1noc(=O)c2ccc(NC(=O)C(O)(CSc3ccccc3)CC(C)C)cc12 (stereo not given) | 3.58 |
| CN(C)CCCN1CCN(C(=O)c2cccc(-c3noc(C(F)(F)F)n3)c2)CC1 | 3.7 |
| CNc1ccc(CNCc2ccc(-c3ccc(-c4nc5cc(C(F)(F)F)ccc5[nH]4)cc3)cc2)cc1 | 9.71 |
| COc1ccc(-c2ncnc(C(F)(F)F)c2-c2ccc(Cl)cc2)c(O)c1 | 2.96 |
| COC(=O)c1ccc(Nc2nccc(Nc3ccc(Oc4ccccc4)cc3)n2)cc1 | 2.57 |
| Cc1ccc(-c2noc(=O)n2CC(=O)Nc2ccccc2-c2ccccc2)cc1 | -0.17 |
| N=C(N)Nc1nc(-c2cccc(NC(=O)NCc3cccc4ccccc34)c2)cs1 | 0.66 |
| CCc1cccc(NC(=O)c2ccc(CN3CCCN(CC4CCCCC4)CC3)cc2)c1 | 13.4 |
| O=C(COc1cnc2ccccc2n1)Nc1ccccc1Sc1ccc(Cl)cc1 | 3.2 |
| Cc1cc(=NN=CC=Cc2ccccc2)c2ccc(F)cc2[nH]1 | -0.62 |
| O=C(N[C@@H](CC1CCCCC1)C(=O)NC1CCCc2ccccc21)c1ccc(O)c(-c2cccc(C(F)(F)F)c2)c1 (stereo not given in full) | 2.66 |
| O=C(Nc1cc(F)c(F)c(-c2cccnc2)c1)N1CCc2cc(Cl)c(Cl)cc21 | -0.31 |
| COC(=O)c1cccc(CNCc2cccc(-c3ccc(-c4nc5cc(C(F)(F)F)ccc5[nH]4)cc3)c2)c1 | 2.66 |
| CCOC(=O)c1ccc(OCCOc2ccccc2)cc1 | 0.6 |

| Structure (SMILES) | inhibition [%] |
| --- | --- |
| Cc1ccc(Nc2ccnc3cc(-c4nccs4)ccc23)cc1C(O)c1ccccc1 (stereo not given) | 3.72 |
| CN1CCN(c2ccc(Nc3c(C(N)=O)cnc4cc(-c5ccoc5)ccc34)cc2)CC1 | 3.57 |
| COC(=O)c1cccc(NC(=O)NC2CCN(c3ccnc(Nc4cc(OC)c(OC)c(OC)c4)n3)C2)c1 (stereo not given) | 8.79 |
| CCc1ccc(-n2c(=O)c3cccnc3n2CC(=O)NC2CCCC2)cc1 | -1.74 |
| C=CCc1cc(Cc2cnc(N)nc2N)cc(CCC)c1O | -0.78 |
| CCOc1ccc(NC(=O)c2ccc(CN3CCCN(Cc4cccc(O)c4)CC3)cc2)cc1 | 4.11 |
| O=C(/C=C/c1ccccc1Cl)Nc1ccc(Br)c(OCCN2CCCCC2)c1 | -0.1 |
| Cc1ccc(CN2CCN(Cc3cccc(NC(=O)c4ccc5ccccc5c4)c3)CC2)cc1C | 4.04 |
| COc1ccc2c(NN=Cc3cccc(F)c3)ccnc2c1 | 4.14 |
| COCCNCc1cccc(-c2ccc3c(Nc4ccc(Oc5cccnc5)cc4)ccnc3c2)c1 | 2.93 |
| COc1ccc(CCCCN2C(=O)C(c3ccccc3)(c3ccccc3)N=C2N)cc1 | 0.32 |
| CN1CCN(CC(=O)Nc2cccc(-c3cccc(-c4nc5ccccc5[nH]4)c3)c2)CC1 | -3.47 |
| c1ccc2c(NCCc3c[nH]cn3)c3ccccc3nc2c1 | 2.23 |
| COCCn1c(Sc2ncnc3sccc23)nc2ccccc21 | 1.8 |
| N#Cc1ccc(-n2cc(C(=O)Nc3ccc4c(c3)CCN(C3CCC3)CC4)c(C(F)(F)F)n2)cc1 | 4.42 |
| Fc1cc(Cl)ccc1Nc1ccnc2cc(-c3ccc(CN4CCNCC4)o3)ccc12 | 1.34 |
| c1ccc(Oc2ccc(Nc3ccnc4cc(-c5cccc(CN6CCOCC6)c5)ccc34)cc2)cc1 | 1.46 |
| Cc1ccoc1C(=O)Nc1ccc(-c2cccc(-c3nc4cccc(C)c4[nH]3)c2)cc1 | 1.34 |
| CC(C)C1C(=O)N(S(C)(=O)=O)C2CCN(C(=O)c3ccc(CN4CCCCC4)c([N+](=O)[O-])c3)C12 (stereo not given) | -1.4 |
| O=C(Nc1cccc(-c2nc3ccccc3[nH]2)c1)c1ccc(-c2cccc([N+](=O)[O-])c2)o1 | 7.27 |
